# Reference: PubChem BioAssay AID504451 (NMMLSC, 2011)
# Screen size: about 2,000 compounds; about 80 (4%) were called active. Many of the other results were omitted from the sample, so actives are more common in it than they were. Values without a mark were called inactive.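 The calls were made as follows: active = aptamer displacement above 40%, near three times the noise of non-fluorescent compounds, on plates passing quality checks; inactive = the rest.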
# Biological target: Beta-adrenergic receptor kinase 1 (Homo sapiens) (UniProt P25098)
# Test: GRK2 aptamer-displacing inhibitors, retest, confirmation, biochemical, cherry pick 1, bead flow cytometry (AID 504451);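 also: negative values mostly reflect intrinsic compound fluorescence rather than true enhancement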
# Settings: bead-bound GRK2, FAM-aptamer displacement, at 10 µM, active compounds read high
# Beta-adrenergic receptor kinase 1 (Homo sapiens), sequence (P25098 whole entry, looked up): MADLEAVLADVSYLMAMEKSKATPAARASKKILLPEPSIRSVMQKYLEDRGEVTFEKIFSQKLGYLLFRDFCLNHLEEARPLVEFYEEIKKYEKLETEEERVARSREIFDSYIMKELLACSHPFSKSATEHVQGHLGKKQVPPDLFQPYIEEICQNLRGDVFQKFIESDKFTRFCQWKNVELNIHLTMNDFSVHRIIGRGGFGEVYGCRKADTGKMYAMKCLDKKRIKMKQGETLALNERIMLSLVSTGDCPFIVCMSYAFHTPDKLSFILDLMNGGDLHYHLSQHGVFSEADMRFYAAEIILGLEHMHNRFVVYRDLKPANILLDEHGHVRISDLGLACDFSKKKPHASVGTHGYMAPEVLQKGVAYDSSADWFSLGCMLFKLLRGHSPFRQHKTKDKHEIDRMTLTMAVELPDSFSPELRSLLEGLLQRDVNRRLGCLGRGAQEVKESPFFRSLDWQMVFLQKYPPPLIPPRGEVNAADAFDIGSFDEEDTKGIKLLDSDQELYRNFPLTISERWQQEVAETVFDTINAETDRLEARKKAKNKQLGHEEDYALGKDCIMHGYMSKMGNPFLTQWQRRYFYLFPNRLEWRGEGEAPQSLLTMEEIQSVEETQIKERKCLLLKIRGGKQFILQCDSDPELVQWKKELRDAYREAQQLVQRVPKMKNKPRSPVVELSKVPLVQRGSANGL
row,SMILES,aptamer displacement
1,Cc1c(C(=O)O)cccc1-n1c(C)cc(/C=C2\C(=O)NC(=O)N(c3ccc4c(c3)OCO4)C2=O)c1C,37.1%
2,O=C1NC(=O)N(Cc2ccco2)C(=O)/C1=C\c1cccn1CCOc1ccccc1,0.73%
3,COc1ccc(N2C(=O)/C(=C/c3ccco3)C(=O)NC2=S)cc1,86.6% (active)
